{"source": "PubChem BioAssay AID463082", "about": "(The Scripps Research Institute Molecular Screening Center, 2010)", "note": "Out of some 330,000 compounds screened, about 4,900 (1.5%) were called active. This is one part of a sample in which actives are shown more often than they occur. A number with no mark means an inactive call.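 How the source made its calls: active means inhibition above the mean inhibition across the screen plus 3 SD (cut at about 25% in these data); inactive means the rest.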"}
{"biological_target": "Platelet-activating factor acetylhydrolase (Homo sapiens) (UniProt Q13093)", "sequence (Q13093 whole entry, looked up)": "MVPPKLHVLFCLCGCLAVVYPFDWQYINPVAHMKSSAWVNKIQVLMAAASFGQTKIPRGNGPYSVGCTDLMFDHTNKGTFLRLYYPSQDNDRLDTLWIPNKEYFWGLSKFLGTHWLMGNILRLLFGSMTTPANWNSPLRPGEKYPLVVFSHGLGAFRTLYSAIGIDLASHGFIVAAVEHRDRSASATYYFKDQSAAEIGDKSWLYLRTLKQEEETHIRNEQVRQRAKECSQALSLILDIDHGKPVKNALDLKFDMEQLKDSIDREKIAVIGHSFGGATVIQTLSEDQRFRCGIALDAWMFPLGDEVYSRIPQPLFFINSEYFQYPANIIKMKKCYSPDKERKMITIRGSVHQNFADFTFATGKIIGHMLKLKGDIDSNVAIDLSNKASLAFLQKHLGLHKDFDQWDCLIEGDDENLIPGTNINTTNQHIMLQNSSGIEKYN", "assay": "pPAFAH enzyme inhibitors, primary screen, biochemical, fluorescence polarization, human (AID 463082);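 further: inhibitors block binding of the rhodamine activity-based probe so polarization drops; 0% = enzyme with DMSO and 100% = wells lacking pPAFAH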", "conditions": "recombinant pPAFAH, FP-rhodamine probe fluorescence polarization; at 3.39 µM; stronger effect = higher value"}
{"compound": "CC(C)(C)C(=O)OCc1nc(-c2ccc(O)c(O)c2)cs1", "inhibition": "27.5% (active)"}
{"compound": "Cc1cc(C(=O)CSc2nc(N)cc(=O)[nH]2)c(C)n1CCc1ccc(Cl)cc1", "inhibition": "69.6% (active)"}
{"compound": "C=CCN(N=Nc1cccc([N+](=O)[O-])c1)c1cccc([N+](=O)[O-])c1", "inhibition": "9.93%"}
{"compound": "CC1=CC=CC2=N/C(=N\\S(=O)(=O)c3ccc(F)cc3F)c3ccccc3CN12", "inhibition": "1.76%"}
{"compound": "CCCCC1=CC2=CC(=O)C(C)(OC(=O)CC)C(=O)C2=CN1CCCOC(C)C", "note": "(stereo not given)", "inhibition": "-0.51%"}
{"compound": "CN(C)C(=O)c1nc2ccc(Cl)cn2c1CN1CCN(c2ncccn2)CC1", "inhibition": "-1.11%"}
{"compound": "Cc1ccccc1Nc1nnc(SCC(=O)c2cc3ccccc3o2)s1", "inhibition": "2.17%"}
{"compound": "CCCc1cc(=O)[nH]c(SCC(=O)c2c(N)n(CC(C)C)c(=O)n(C)c2=O)n1", "inhibition": "0.06%"}
{"compound": "Cc1snc(SCc2c(F)cccc2Cl)c1C#N", "inhibition": "24.7% (active)"}
{"compound": "COc1ccc(NC(=O)COC(=O)c2ccc(NS(=O)(=O)/C=C/c3ccccc3)cc2)cc1", "inhibition": "33.1% (active)"}
{"compound": "CC(C)(C)NC(=O)NC(=O)COC(=O)CCC1CCCCC1", "inhibition": "29.9% (active)"}
{"compound": "COc1ccccc1C(=O)NCC(=O)NCCSc1ccc(Br)cc1", "inhibition": "28.6% (active)"}
{"compound": "CN(C)c1ccc(N/C=C/C(=O)C(F)(F)F)cc1", "inhibition": "42.4% (active)"}
{"compound": "COc1ccc(CN2CC(C(=O)NCCN3CCN(c4ccccc4F)CC3)CC2=O)cc1", "note": "(stereo not given)", "inhibition": "-3.16%"}
{"compound": "O=C(c1n[nH]c2c1CCC2)N1CCCC(Nc2cccc(F)c2)C1", "note": "(stereo not given)", "inhibition": "-0.4%"}
{"compound": "Cc1ccc(C(=O)O)cc1-c1ccc(/C=C2\\SC(=O)N(CC(=O)Nc3ccc4c(c3)OCO4)C2=O)o1", "inhibition": "30.2% (active)"}
{"compound": "Cc1cc(C)cc(OCC(=O)Nc2ccc(N3CCOCC3)cc2N2CCOCC2)c1", "inhibition": "4.92%"}
{"compound": "Cc1cccc(COc2ccccc2/C=N/Nc2ccc([N+](=O)[O-])cc2)c1", "inhibition": "18%"}
{"compound": "O=C1C(=O)N(CCCO)C(c2ccccc2)/C1=C(\\O)c1ccc(Br)cc1", "note": "(stereo not given)", "inhibition": "2.67%"}
{"compound": "Cc1cc(-c2csc(N)n2)c(C)n1Cc1ccccc1", "inhibition": "12.4%"}
{"compound": "CN(CC(=O)NC1CCCC1)S(=O)(=O)c1cnc[nH]1", "inhibition": "5.78%"}
{"compound": "Nc1scc(-c2ccncc2)c1Cl", "inhibition": "5.7%"}
{"compound": "COCCCNC(=O)CC1C[C@H](C(=O)N2CCCCC2)[C@@]2(CCc3ccccc3)c3[nH]c4ccccc4c3CCN2C1=O", "note": "(stereo not given in full)", "inhibition": "1.17%"}
{"compound": "COC(=O)c1c(NC(=O)CCN2CCOCC2)sc2c1CCCC2", "inhibition": "7.3%"}
{"compound": "Cc1c(CC(=O)N2CCN(C(=O)C3COc4ccccc4O3)CC2)c(=O)oc2c(O)c(O)ccc12", "note": "(stereo not given)", "inhibition": "80.7% (active)"}
{"compound": "Cc1ccc(-n2c(Cc3cccs3)nnc2SCC(=O)OC(C)C)cc1", "inhibition": "34% (active)"}
{"compound": "O=C(CN1C(=O)/C(=C\\c2ccccc2F)SC1=S)Nc1nc2ccccc2s1", "inhibition": "7.09%"}
{"compound": "CC(=O)N(C)c1ccc(NC(=O)C(F)(F)F)cc1", "inhibition": "-4.77%"}
{"compound": "CC(=O)Nc1ccc(Oc2ccc3c(c2)C(=O)NC3=O)cc1", "inhibition": "-0.12%"}
{"compound": "Cc1ccc(-n2nc3ccc(NC(=O)/C=C/c4ccco4)cc3n2)cc1C", "inhibition": "-3.71%"}
{"compound": "Cc1ccccc1NC(=O)CCNS(=O)(=O)c1ccc2[nH]c(=O)oc2c1", "inhibition": "0.18%"}
{"compound": "Cc1ccn2c(=O)nc(SCC(=O)NCc3ccc4c(c3)OCO4)nc2c1", "inhibition": "10.4%"}
{"compound": "Cc1cc(S(=O)(=O)Nc2ccc(C(=O)NCC(c3ccco3)N3CCCC3)cc2)ccc1F", "note": "(stereo not given)", "inhibition": "-0.43%"}
{"compound": "CCN(CC)C(=O)[C@H]1CC(CC(=O)NCc2ccco2)C(=O)N2CCc3c([nH]c4ccccc34)[C@]12C", "note": "(stereo not given in full)", "inhibition": "-0.35%"}
{"compound": "CN(C(=O)CSc1nnc(-c2ccc3c(c2)OCO3)o1)C1CCS(=O)(=O)C1", "note": "(stereo not given)", "inhibition": "-3.28%"}
{"compound": "CC(C)N1CCC(=NNc2ccc([N+](=O)[O-])cc2S(=O)(=O)N2CCOCC2)CC1", "inhibition": "5.77%"}
{"compound": "O=C(NCc1ccc(F)cc1)C1CCC(CNc2c(N3CCOCC3)c(=O)c2=O)CC1", "note": "(stereo not given)", "inhibition": "1.22%"}
{"compound": "CC(C)c1nc(CNC(=O)CC2C(=O)NCCN2Cc2cccc(F)c2F)cs1", "note": "(stereo not given)", "inhibition": "3.46%"}
{"compound": "COc1ccccc1N(CC(=O)Nc1ccc(C)cc1Cl)S(=O)(=O)c1cccs1", "inhibition": "6.13%"}
{"compound": "C/C(=N/N1CCN(Cc2cccc3ccccc23)CC1)c1cccnc1", "inhibition": "-3.57%"}
{"compound": "O=C(N=C1SC2CS(=O)(=O)CC2N1c1ccccc1)c1ccccc1", "note": "(stereo not given)", "inhibition": "-2.21%"}
{"compound": "Cc1ccc(C(=O)NC23CC4CC(CC(C4)C2)C3)c(Cl)c1", "inhibition": "5.48%"}
{"compound": "O=C(OCC1O[C@@H](OC(=O)c2cc(O)c(O)c(O)c2)[C@@H](OC(=O)c2cc(O)c(O)c(O)c2)[C@@H](OC(=O)c2cc(O)c(O)c(O)c2)[C@@H]1OC(=O)c1cc(O)c(O)c(O)c1)c1cc(O)c(O)c(O)c1", "note": "(stereo not given in full)", "inhibition": "73% (active)"}
{"compound": "COc1ccc(-c2nn(-c3ccccc3)cc2/C=C\\C(=O)Nc2ccc(C(=O)O)cc2)cc1", "inhibition": "-67.2%"}
{"compound": "COC(=O)C1(CCSC)NC(c2ccc(OC)cc2OC)C2C(=O)N(c3cccc(C(C)=O)c3)C(=O)C21", "note": "(stereo not given)", "inhibition": "8.06%"}
